MITF primary: blocks human microphthalmia-associated transcription factor; hit rate 0.91% among 650,000; inhibition, % at 2.6 µM; O75030; AlphaScreen MITF homodimerization, bead proximity signal; AID 1259374; in the data active = inhibition above about 50%
TEAD-YAP inh: TEAD-YAP interaction inhibition | HEK-TIYL cells, TEAD-Gal4/YAP UAS-luciferase luminescence | inhibition, % at 9.12 µM | hit rate 1.4% among 640,000; in the data active = inhibition above about 32%
GPR151 activ: activators of human GPR151. Q8TDV0. PathHunter beta-arrestin GPR151 cells, luminescence. activation, % at 11.2 µM. hit rate 1% among 650,000; in the data active = activation above about 4.9%
Target sequence (Q8TDV0 whole entry, looked up): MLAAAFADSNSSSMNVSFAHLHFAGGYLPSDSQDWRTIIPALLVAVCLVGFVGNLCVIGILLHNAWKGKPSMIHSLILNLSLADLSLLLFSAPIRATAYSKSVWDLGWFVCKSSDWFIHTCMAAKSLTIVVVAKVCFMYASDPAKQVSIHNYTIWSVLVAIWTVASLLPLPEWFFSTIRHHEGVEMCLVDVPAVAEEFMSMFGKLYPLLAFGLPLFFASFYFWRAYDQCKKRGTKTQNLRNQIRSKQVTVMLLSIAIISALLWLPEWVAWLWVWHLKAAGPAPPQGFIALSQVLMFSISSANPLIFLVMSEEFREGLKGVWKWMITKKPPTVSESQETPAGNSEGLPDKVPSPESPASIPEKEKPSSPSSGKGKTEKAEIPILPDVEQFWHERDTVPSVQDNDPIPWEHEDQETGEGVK
FBW7 act: human FBW7 E3 ligase activation, primary screen. Q969H0. AlphaScreen FBW7–phospho-cyclin E peptide binding, activator screen. normalized activity (activation), % at 26.1 µM. hit rate 0.13% among 650,000; in the data active = normalized activity above about 1.9%;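 also: purified mutant Fbw7 with reduced substrate affinity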
MITF inh conf: human MITF inhibition, confirmation. shares compounds with MITF primary. AlphaScreen MITF homodimerization, biotin/His-MITF beads. inhibition, % at 2.6 µM. hit rate 16% among 4,700. AID 1259372;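 active = inhibition above a cutoff derived from the DMSO control wells, cut at about 28% in these data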;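 also: inhibitors lower the bead chemiluminescence by keeping MITF from dimerizing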
AS interf DR: optically interferes with AlphaScreen signal in dose response; AlphaScreen optical interference counterscreen, cell-free; IC50, µM; AID 1259373; hit rate 6% among 480; shares compounds with MITF primary; call rule not given here
AlphaScreen intf2: AlphaScreen optical interference, counter-screen; shares compounds with MITF primary; LysRS AlphaScreen counterscreen, signal interference, triplicate; inhibition, % at 2.6 µM; hit rate 7.6% among 4,700; AID 1259376;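 active = inhibition above a cutoff derived from the DMSO control wells, cut at about 30% in these data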
Hits are given with their value; - = inactive; . = no result shown. Sampled rows, rich in hits. Any-hit rate of the full collection: about 3.5%.

SMILES	MITF primary	TEAD-YAP inh	GPR151 activ	FBW7 act	MITF inh conf	AlphaScreen intf2	others
Cc1cc(O)ccc1N/C=C/C(=O)c1ccc(F)cc1	-	-	-	-	.	.
CCN1CCN(CCOc2ccc(C(C)=O)cc2)CC1	78.0	-	-	-	-	-
CC(=O)N1CCOc2cc(S(=O)(=O)N3CCCc4ccccc43)ccc21	-	-	-	-	.	.
O=[N+]([O-])c1cccc(OCCn2cnc3ccccc32)c1	-	-	-	-	.	.
CCOc1ccc(C(=O)NCC2(c3cccs3)CC2)cc1	51.8	-	-	-	-	-
O=c1c2sc(=S)n(Cc3ccco3)c2nc(SCc2ccc(F)cc2Cl)n1-c1ccccc1	51	-	-	-	-	-
CCCOC(=O)c1ccc(NC(=O)COc2ccc(Br)cc2Br)cc1	-	-	-	-	.	.
CCCCNC(=O)CCCCCn1nnc2ccccc2c1=O	73	-	-	-	-	-
COc1ccc(C(=O)Nc2nc3c(s2)CN(Cc2ccccc2)CC3)cc1OC	-	-	-	-	.	.
COc1ccc(OC)c(CN2CCC(C(=O)NCC3CCCO3)CC2)c1 (stereo unspecified)	54.2	-	-	-	-	-
COc1ccc(/C=N/N2CCOCC2)cc1CN1CCOCC1	-	-	-	-	.	.
CCn1c(SCC(=O)Nc2cccc(F)c2)nnc1-c1ccccc1N	-	-	-	-	.	.
O=[N+]([O-])c1cc(CN2CCCCC2)c2cccnc2c1O	112	-	-	-	106	100
CC1CCC(N2CCN(Cc3cccc(F)c3)CC2)CC1 (stereo unspecified)	53.7	-	-	-	-	-
CS(=O)(=O)N1CCN=C1SCc1ccccc1F	52	-	-	-	-	-
O=C(O)c1cc(N/N=C/c2cccnc2)ccc1Cl	-	-	-	-	.	.
NC(=O)c1cccc(-c2cccs2)c1	66.2	-	-	-	57.0	-	AS interf DR=-
CC(C)Nc1ncnc2c1c(-c1ccccc1)cn2-c1cccc(Cl)c1	-	-	-	-	.	.
CS(=O)(=O)N(CC(=O)Nc1cccc(F)c1)c1ccc2c(c1)OCO2	64	-	-	-	-	-
Cn1c(C(=O)NCCCN2CCCC2)cc2sccc21	-	-	-	-	.	.
CCOC(=O)c1ccc(NC(=O)c2ccnn2C)cc1	-	-	-	-	.	.
COc1ccc(OC)c(CN2CCCC(C(=O)N3CCCCC3)C2)c1 (stereo unspecified)	77.9	-	-	-	-	-
CN1CCCN(Cc2coc3c(Cl)cc(Cl)cc3c2=O)CC1	55	-	-	-	-	-
CCN(c1ccc(F)cc1)S(=O)(=O)c1ccc2[nH]cc(C(=O)N3CCN(Cc4ccccc4)CC3)c(=O)c2c1	-	-	-	-	.	.
Cc1ccc(OCCN2CCC(C)CC2)c([N+](=O)[O-])c1	64	-	-	-	-	-
SMILES	MITF primary	TEAD-YAP inh	GPR151 activ	FBW7 act	MITF inh conf	AlphaScreen intf2	others
COC(=O)C1=C(C(=O)OC)SC2(S1)C(C(=O)OC)=C(C(=O)OC)SC1=C2c2ccccc2N(C(=O)Cc2ccccc2)C1(C)C	-	-	-	-	.	.
O=C(NC(=S)Nc1cccc(O)c1)c1ccccc1	-	-	-	-	.	.
CN(C)c1cccc(Nc2nc(C(=O)NC3CCN(Cc4ccccc4)CC3)cs2)c1	58	-	-	-	-	-
O=C(Nc1cccc(NC(=O)c2ccc(Cl)c([N+](=O)[O-])c2)c1)c1ccccc1	-	-	-	-	.	.
COc1ccc(OCC(O)CN2CCN(CCc3ccccn3)CC2)c(C(C)(C)C)c1 (stereo unspecified)	80.8	-	-	-	-	-
CC(C)CCNC(=O)C(=O)NCC1OCCCN1S(=O)(=O)c1ccc(F)cc1 (stereo unspecified)	67	-	-	-	-	-
Nc1ccc(-c2cnc3c(NCC(F)(F)F)nccn23)cc1	-	-	-	-	.	.
Cc1cnc(Nc2ccc(-n3ccnc3)cc2)nc1Nc1ccccc1	52	37	-	-	-	-
COc1cc([N+](=O)[O-])ccc1-c1ccc(/C=C2\NC(=O)NC2=O)o1	-	-	-	-	.	.
COc1cccc(CN2CCN(C3CC4CCC3C4)CC2)c1OC (stereo unspecified)	71.0	-	-	-	-	-
CC(C)C1N2CC3([N+](=O)[O-])CN1CC([N+](=O)[O-])(C2)C3(C)C (stereo unspecified)	-	-	-	-	.	.
CCOc1ccc(-n2c(=S)sc3c(=O)n(-c4ccccc4)c(SCc4nc5ccccc5[nH]4)nc32)cc1	-	-	-	-	.	.
C=CCOC(=O)/C(=C\c1ccco1)NC(=O)c1ccc(OCCCC)cc1	-	-	-	-	.	.
CCOC(=O)C1CCC(CN(Cc2ccc(Cl)cc2)S(=O)(=O)c2ccc(F)c(C(=O)Nc3cccc(Cl)c3Cl)c2)CC1 (stereo unspecified)	-	-	-	-	.	.
C=CCn1c(SCC(=O)O)nc2sc(C)c(C)c2c1=O	81	-	-	-	-	-
COc1cccc(CC(=O)Nc2nnc(-c3ccco3)c(-c3ccco3)n2)c1	63	-	-	-	80	-	AS interf DR=-
COc1cc(C(=O)N2CCN(Cc3ccc(C(F)(F)F)cc3)CC2)cc(OC)c1OC	-	-	-	-	.	.
CC1Cc2ccccc2N1C(=O)CN1CCN(C)CC1 (stereo unspecified)	77	-	-	-	-	-
CC1CCCCN1C(=O)CN1CCN(c2ncccn2)CC1 (stereo unspecified)	54	-	-	-	-	-
COC(=O)C(CCSC)N1C(=O)C2CC=C(Cl)CC2C1=O (stereo unspecified)	-	-	-	-	.	.
Cc1ncc(-c2ccncc2)c(C2CCCN(CC(N)=O)C2)n1 (stereo unspecified)	-	-	-	-	.	.
CN1C(=O)C(=Cc2ccccc2OCC(=O)Nc2ccccc2)C(=O)N(C)C1=S	-	-	-	-	.	.
CN(C)c1ccc(CCCNC(=O)c2cccs2)cc1	-	-	-	-	.	.
COc1cc(OC)cc(C(=O)N2CCN(Cc3ccncc3)CC2)c1	83.7	-	-	-	-	-
COc1ccc(OC)c(NC(=O)c2c(NCc3cccc(OC)c3OC)sc3c2CCCC3)c1	-	-	-	-	.	.
SMILES	MITF primary	TEAD-YAP inh	GPR151 activ	FBW7 act	MITF inh conf	AlphaScreen intf2	others
Cc1ccc(/C=N/NC(=O)c2cc(-c3ccccc3)n[nH]2)c(O)c1	-	-	-	-	.	.
COc1ccc(OC)c(CN2CCCC(C(=O)NN)C2)c1 (stereo unspecified)	-	-	-	-	.	.
CN(CCOC(=O)/C=C/c1ccco1)Cc1ccccc1	68	-	-	-	62	-
CN(C)c1ccc(N=c2cc(-c3ccccc3)cc(-c3ccccc3)s2)cc1	54.2	-	-	-	-	-
CC(C)NC(=O)c1cccc(NC(=O)Nc2ccc(-c3ncnc4[nH]cc(Cl)c34)cc2)c1	77.9	-	-	-	88.0	-	AS interf DR=-
CCN1CCN(CCCCOc2ccccc2C=O)CC1	58	-	-	-	-	-
c1ccc2c(CN3CCC(N4CCCCC4)CC3)cccc2c1	-	-	-	-	.	.
O=S(=O)(NCc1ccccc1)c1ccc(S(=O)(=O)NCc2ccncc2)cc1	-	-	-	-	.	.
COc1ccccc1C1(NC(=O)CCCCC2SCC3NC(=O)NC32)CCCC1 (stereo unspecified)	105	-	-	-	66	-	AS interf DR=4.9

Screens: PubChem BioAssay, The Scripps Research Institute Molecular Screening Center
